Measurements: PubChem BioAssay AID588335 (The Scripps Research Institute Molecular Screening Center, 2011)
Among all 360,000 compounds or so, about 4,500 (1.2%) were called active. Cut-off read from the data, not from the text of the source: active = inhibition above about 30%; inactive = the rest. Only a selection was taken, and actives are over-represented in it overall.

Assay: inhibition of GDH and TPI enzymes – biochemical, absorbance, full deck, artefact control for M. tuberculosis FBA inhibitor project, primary screen (AID 588335);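 note: 0% = DMSO wells and 100% = wells lacking the enzyme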
Settings: GDH-TPI coupled enzyme counterscreen, NADH absorbance; at 4.8 µM; hits give high values

Row | Structure (SMILES) | inhibition
1 | CCc1nnc(NC(=O)c2ccco2)s1 | 15.9% (inactive)
2 | CN(CC(=O)Nc1ccccc1F)CC(=O)Nc1ccccc1Br | -8.02% (inactive)
3 | C/C(=N\NC(=O)C(N)=O)c1ccc2c(c1)OCCO2 | 0.63% (inactive)
4 | O=C1c2ccccc2-c2ccccc2NC1O (stereo not drawn) | -4.42% (inactive)
5 | Cc1nc(-c2ccccc2)sc1C(=O)/C=C/c1ccccc1 | 31.8% (active)
6 | Cc1ccc(C(=O)N/C(=C/c2cccnc2)C(=O)O)cc1 | 1.45% (inactive)
7 | Cn1c(CC(=O)NNC(=O)c2ccccc2F)nc2ccccc21 | -6.69% (inactive)
8 | CCOC(=O)Cn1c(O)c(N=NC(=O)CNC(=O)Cc2ccccc2)c2ccccc21 | 28.8% (inactive)
9 | CCc1nnc(NC(=O)CCC(=O)N2CCN(c3cc(C)ccc3C)CC2)s1 | -2.21% (inactive)
10 | CN(Cc1ccccc1)C(=O)COC(=O)/C=C/c1ccc2c(c1)OCO2 | 35% (active)
11 | Cc1cc2nc(-c3ccc(NC(=O)c4cccnc4)cc3)oc2cc1C | 34.4% (active)
12 | CCN(CC)C(=O)CSc1nc2ccccc2n1CC(=O)N1CCN(c2ccccc2OC)CC1 | -6.21% (inactive)
13 | COc1cccc(/C=C(/CC(=O)Nc2ccc(N3CCOCC3)cc2)c2nc3ccccc3s2)c1 | 32.1% (active)
14 | COc1ccc(CNC(=O)c2c(C)cc(=O)oc2C)cc1OC | 5.96% (inactive)
15 | O=C(CN1CCN(S(=O)(=O)c2cc(Cl)ccc2Cl)CC1)c1ccc(O)c(O)c1 | 18.1% (inactive)
16 | COCCn1c(C)cc(C(=O)CN2c3cccc4cccc(c34)S2(=O)=O)c1C | 3.51% (inactive)
17 | O=C(O)CCn1cc(/C=C/C(=O)c2ccc(Cl)cc2)c(-c2cccc(Br)c2)n1 | 43.8% (active)

Row | Structure (SMILES) | inhibition
18 | NS(=O)(=O)c1ccc(NC2=CC(c3ccc(F)cc3)N(c3ccc(S(N)(=O)=O)cc3)C2=O)cc1 (stereo not drawn) | 4.35% (inactive)
19 | CC1(C)CC(N2CCN(C(c3ccccc3)c3ccccc3)CC2)=CC(=[N+]2CCCCC2)C1 | 42% (active)
20 | Cc1cc[n+](-c2[nH]c(=O)sc2/C=N/NC(=O)c2ccccc2[O-])cc1C | 30.5% (inactive)
21 | COc1ccc2sc(-c3ccccc3OC)c(-c3ccc(OCCN4CCCC4)cc3)c2c1 | 8.81% (inactive)
22 | O=C(NCCCN1CCN(c2ccc(F)cc2)CC1)Nc1ccc([N+](=O)[O-])cc1 | 21.2% (inactive)
23 | COc1ccc(NC(=O)N(C)C[C@H]2Oc3ncc(C#C[C@@H](C)O)cc3C(=O)N([C@H](C)CO)C[C@H]2C)cc1 | 1.42% (inactive)
24 | Cn1nccc1/C=N\NC(=O)c1ccc(Cl)cc1 | -10.2% (inactive)
25 | CCOc1cc(/C=N/NC(=O)c2c(C)nc3ccc(Cl)cn23)ccc1O | 52.2% (active)
26 | CC1CCc2c(sc(NC(=O)c3ccc(Cn4cc(Br)cn4)o3)c2C(N)=O)C1 (stereo not drawn) | 7.5% (inactive)
27 | O=C(Nc1ccc(Cl)cc1)c1cccc(OC(=S)N2CCOCC2)c1 | -5.96% (inactive)
28 | C[C@@H]1CN([C@H](C)CO)C(=O)c2cc(Br)cnc2O[C@@H]1CN(C)Cc1cncnc1 | 13.4% (inactive)
29 | CN(C)c1ccc(NC(=O)CN2C3CCCC2CC(NC(=O)c2ccccc2)C3)cc1 (stereo not drawn) | -4.43% (inactive)
30 | O=c1c2sccc2nc(SCc2cc(=O)n3ccccc3n2)n1-c1ccc(Br)cc1 | 32.1% (active)
31 | CCc1ccc(NC2Nc3cc(C)nn3S2)cc1 (stereo not drawn) | 3.7% (inactive)
32 | O=C(/C=C/c1ccco1)NC(=S)N1CCCCC1 | 10.6% (inactive)
33 | COc1ccc(/C=C(/NC(=O)c2ccccc2)C(=O)Nc2cccc(C(=O)O)c2)cc1 | 29.7% (inactive)
